# Reference: ChEMBL document CHEMBL2218924, “A broad activity screen in support of a chemogenomic map for kinase signalling research and drug discovery” (Biochem J, 2013)
# Tests used:
# [1] = target: Serine/threonine-protein kinase PLK3 (Homo sapiens) (UniProt Q9H4B4); settings: at 1 µM
# [2] = target: Serine/threonine-protein kinase PLK3 (Homo sapiens) (UniProt Q9H4B4); settings: at 10 µM
# [3] = target: T1, cAMP-dependent protein kinase catalytic subunit PRKX (Homo sapiens) (UniProt P51817); settings: at 1 µM
# T1 sequence (whole entry): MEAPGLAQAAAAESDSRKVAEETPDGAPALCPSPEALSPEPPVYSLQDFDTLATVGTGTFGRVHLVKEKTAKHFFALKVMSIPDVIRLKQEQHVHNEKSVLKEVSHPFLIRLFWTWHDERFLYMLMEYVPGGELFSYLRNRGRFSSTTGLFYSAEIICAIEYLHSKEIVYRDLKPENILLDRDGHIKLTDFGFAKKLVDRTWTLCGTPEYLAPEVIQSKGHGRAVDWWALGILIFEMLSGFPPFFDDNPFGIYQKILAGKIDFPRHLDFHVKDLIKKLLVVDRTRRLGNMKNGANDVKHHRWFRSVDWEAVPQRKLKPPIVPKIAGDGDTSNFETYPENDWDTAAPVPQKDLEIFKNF
# [4] = target: T1, cAMP-dependent protein kinase catalytic subunit PRKX (Homo sapiens); settings: at 10 µM
# [5] = target: Protein-tyrosine kinase 2-beta (Homo sapiens) (UniProt Q14289); settings: at 1 µM
# Protein-tyrosine kinase 2-beta (Homo sapiens), sequence (Q14289 whole entry, looked up): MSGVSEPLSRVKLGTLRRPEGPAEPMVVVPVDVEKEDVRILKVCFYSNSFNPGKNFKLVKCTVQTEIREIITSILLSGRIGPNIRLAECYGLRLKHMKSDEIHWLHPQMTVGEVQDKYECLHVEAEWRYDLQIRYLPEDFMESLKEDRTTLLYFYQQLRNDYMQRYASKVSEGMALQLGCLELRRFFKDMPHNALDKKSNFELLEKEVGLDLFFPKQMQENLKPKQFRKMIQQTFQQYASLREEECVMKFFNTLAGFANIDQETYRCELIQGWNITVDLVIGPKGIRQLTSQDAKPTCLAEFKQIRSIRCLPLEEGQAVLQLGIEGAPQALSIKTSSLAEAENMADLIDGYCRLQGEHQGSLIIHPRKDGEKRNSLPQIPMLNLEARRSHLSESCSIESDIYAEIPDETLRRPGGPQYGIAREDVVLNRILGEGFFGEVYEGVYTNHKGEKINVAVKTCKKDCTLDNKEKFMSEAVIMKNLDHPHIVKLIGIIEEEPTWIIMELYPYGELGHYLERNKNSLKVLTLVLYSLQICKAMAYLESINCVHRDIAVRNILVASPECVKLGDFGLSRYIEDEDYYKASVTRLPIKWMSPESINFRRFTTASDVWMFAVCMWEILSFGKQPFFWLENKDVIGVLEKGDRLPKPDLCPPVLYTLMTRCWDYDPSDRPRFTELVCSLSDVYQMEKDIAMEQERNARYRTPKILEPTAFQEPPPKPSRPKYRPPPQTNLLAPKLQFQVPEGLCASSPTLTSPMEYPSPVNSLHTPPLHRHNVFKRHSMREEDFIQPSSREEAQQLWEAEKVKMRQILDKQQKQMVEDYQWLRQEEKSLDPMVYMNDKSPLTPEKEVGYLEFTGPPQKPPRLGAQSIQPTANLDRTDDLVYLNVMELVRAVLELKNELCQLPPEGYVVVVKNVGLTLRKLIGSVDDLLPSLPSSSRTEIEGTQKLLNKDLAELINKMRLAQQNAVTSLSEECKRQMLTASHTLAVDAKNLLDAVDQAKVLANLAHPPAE
# [6] = target: Protein-tyrosine kinase 2-beta (Homo sapiens) (UniProt Q14289); settings: at 10 µM
# [7] = target: Receptor-interacting serine/threonine-protein kinase 2 (Homo sapiens) (UniProt O43353); settings: at 1 µM
# Receptor-interacting serine/threonine-protein kinase 2 (Homo sapiens), sequence (O43353 whole entry): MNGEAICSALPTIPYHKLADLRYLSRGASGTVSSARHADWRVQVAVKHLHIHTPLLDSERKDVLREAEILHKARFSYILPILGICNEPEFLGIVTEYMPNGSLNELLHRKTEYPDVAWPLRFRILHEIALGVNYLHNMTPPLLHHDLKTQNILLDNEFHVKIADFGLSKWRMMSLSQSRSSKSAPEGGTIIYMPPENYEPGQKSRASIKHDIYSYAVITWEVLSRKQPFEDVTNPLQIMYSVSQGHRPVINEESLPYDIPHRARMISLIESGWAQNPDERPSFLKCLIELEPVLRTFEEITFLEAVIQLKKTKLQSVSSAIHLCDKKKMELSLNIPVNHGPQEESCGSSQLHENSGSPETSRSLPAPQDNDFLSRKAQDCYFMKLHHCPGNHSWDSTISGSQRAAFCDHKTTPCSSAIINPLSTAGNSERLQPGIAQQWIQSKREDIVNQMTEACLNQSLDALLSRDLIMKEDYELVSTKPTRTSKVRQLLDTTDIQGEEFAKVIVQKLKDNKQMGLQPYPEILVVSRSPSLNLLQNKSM
# [8] = target: Receptor-interacting serine/threonine-protein kinase 2 (Homo sapiens) (UniProt O43353); settings: at 10 µM
# [9] = target: Rho-associated protein kinase 2 (Homo sapiens) (UniProt O75116); settings: at 1 µM
# [10] = target: Rho-associated protein kinase 2 (Homo sapiens) (UniProt O75116); settings: at 10 µM
# [11] = target: Proto-oncogene tyrosine-protein kinase receptor Ret (Homo sapiens) (UniProt P07949); settings: at 1 µM
# Proto-oncogene tyrosine-protein kinase receptor Ret (Homo sapiens), sequence (P07949 whole entry): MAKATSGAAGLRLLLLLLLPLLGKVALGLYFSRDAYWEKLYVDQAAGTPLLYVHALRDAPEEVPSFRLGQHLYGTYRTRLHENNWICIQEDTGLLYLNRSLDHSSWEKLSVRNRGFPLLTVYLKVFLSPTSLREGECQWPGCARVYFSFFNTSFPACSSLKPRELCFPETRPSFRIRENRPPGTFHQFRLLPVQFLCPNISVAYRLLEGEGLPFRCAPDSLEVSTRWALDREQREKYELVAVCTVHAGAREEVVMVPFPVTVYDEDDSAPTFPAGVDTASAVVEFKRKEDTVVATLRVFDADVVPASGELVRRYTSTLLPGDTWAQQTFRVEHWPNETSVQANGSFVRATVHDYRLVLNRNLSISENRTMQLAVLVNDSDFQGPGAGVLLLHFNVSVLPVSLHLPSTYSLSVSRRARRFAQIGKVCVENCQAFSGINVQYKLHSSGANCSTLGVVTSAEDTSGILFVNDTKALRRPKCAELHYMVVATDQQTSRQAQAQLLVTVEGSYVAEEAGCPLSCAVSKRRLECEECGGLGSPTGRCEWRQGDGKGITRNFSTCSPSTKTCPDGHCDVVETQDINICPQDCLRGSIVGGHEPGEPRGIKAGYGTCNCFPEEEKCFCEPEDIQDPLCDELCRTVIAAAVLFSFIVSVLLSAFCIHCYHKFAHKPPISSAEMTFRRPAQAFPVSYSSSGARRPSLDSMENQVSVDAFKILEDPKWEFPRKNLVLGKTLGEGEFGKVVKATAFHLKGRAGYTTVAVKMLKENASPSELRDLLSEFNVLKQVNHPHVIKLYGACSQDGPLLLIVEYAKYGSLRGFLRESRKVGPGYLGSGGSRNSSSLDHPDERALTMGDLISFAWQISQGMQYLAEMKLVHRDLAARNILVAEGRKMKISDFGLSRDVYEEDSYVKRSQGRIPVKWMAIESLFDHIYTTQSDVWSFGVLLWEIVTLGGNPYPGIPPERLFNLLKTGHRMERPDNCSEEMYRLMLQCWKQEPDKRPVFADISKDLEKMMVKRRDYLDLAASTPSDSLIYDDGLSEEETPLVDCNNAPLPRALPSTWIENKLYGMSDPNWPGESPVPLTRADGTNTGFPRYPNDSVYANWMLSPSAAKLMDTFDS
# [12] = target: Proto-oncogene tyrosine-protein kinase receptor Ret (Homo sapiens) (UniProt P07949); settings: at 10 µM
# [13] = target: Macrophage-stimulating protein receptor (Homo sapiens) (UniProt Q04912); settings: at 1 µM
# [14] = target: Macrophage-stimulating protein receptor (Homo sapiens) (UniProt Q04912); settings: at 10 µM
# [15] = target: Proto-oncogene tyrosine-protein kinase ROS (Homo sapiens) (UniProt P08922); settings: at 1 µM
# Proto-oncogene tyrosine-protein kinase ROS (Homo sapiens), sequence (P08922 whole entry): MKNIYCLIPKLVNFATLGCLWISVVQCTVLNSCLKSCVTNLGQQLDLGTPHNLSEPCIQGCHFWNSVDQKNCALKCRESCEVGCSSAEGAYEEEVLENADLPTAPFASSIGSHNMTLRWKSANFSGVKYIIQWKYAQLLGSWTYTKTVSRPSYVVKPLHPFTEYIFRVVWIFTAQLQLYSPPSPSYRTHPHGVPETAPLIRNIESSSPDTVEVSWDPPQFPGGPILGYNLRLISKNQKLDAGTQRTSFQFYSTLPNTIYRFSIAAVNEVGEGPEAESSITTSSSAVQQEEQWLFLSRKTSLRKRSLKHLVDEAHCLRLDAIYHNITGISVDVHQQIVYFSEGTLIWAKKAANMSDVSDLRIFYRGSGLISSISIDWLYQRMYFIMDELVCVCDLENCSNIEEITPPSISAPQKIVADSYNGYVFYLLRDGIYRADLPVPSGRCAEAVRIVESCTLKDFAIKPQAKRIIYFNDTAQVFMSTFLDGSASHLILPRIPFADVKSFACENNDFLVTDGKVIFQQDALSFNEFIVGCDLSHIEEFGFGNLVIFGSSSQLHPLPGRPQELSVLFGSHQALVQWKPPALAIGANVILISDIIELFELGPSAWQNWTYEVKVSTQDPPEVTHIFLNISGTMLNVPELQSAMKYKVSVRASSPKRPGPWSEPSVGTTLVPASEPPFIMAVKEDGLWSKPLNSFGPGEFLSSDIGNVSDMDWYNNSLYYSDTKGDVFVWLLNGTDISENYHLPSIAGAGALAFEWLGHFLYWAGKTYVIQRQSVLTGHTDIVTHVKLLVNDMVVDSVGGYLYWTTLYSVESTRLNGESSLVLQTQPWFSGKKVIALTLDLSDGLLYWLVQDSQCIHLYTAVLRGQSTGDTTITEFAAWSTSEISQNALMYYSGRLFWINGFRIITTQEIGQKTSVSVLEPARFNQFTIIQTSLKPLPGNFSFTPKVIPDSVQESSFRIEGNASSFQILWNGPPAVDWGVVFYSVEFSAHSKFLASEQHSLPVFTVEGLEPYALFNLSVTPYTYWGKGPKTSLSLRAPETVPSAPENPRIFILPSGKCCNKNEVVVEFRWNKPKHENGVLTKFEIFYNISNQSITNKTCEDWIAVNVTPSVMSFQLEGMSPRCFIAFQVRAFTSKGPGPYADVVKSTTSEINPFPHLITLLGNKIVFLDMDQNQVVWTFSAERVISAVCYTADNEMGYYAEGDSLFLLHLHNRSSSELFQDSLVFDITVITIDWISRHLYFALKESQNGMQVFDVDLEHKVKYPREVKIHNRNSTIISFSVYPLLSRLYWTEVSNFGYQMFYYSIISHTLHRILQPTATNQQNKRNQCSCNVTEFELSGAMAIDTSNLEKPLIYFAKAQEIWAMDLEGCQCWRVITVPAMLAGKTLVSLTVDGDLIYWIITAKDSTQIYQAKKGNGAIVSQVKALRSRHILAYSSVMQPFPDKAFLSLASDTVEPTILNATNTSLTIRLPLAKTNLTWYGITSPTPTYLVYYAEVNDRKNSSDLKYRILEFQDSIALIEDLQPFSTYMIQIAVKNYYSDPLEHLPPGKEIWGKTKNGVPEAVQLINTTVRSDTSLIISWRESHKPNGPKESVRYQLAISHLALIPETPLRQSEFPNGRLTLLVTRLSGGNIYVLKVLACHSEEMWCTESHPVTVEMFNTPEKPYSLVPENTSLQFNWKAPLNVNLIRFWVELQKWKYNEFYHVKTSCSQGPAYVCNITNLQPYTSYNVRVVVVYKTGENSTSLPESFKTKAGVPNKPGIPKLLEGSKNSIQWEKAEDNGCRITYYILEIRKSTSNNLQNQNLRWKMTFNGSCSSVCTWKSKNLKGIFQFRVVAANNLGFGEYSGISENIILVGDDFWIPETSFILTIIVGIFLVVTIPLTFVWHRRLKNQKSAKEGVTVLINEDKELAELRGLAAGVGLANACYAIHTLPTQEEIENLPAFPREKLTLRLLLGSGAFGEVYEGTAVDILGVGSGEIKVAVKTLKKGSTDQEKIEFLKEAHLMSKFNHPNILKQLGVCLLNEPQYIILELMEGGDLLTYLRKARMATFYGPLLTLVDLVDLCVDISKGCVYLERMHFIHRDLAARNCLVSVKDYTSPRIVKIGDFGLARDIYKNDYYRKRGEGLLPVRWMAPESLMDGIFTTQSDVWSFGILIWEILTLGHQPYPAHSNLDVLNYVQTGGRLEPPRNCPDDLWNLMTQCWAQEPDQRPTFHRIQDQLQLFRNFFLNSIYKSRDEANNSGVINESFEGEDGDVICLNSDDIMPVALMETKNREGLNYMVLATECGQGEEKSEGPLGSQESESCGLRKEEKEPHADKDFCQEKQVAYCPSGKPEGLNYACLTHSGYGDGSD
# [16] = target: Proto-oncogene tyrosine-protein kinase ROS (Homo sapiens) (UniProt P08922); settings: at 10 µM
# [17] = target: T2, Tyrosine-protein kinase receptor TYRO3 (Homo sapiens) (UniProt Q06418); settings: at 1 µM
# T2 sequence (whole entry): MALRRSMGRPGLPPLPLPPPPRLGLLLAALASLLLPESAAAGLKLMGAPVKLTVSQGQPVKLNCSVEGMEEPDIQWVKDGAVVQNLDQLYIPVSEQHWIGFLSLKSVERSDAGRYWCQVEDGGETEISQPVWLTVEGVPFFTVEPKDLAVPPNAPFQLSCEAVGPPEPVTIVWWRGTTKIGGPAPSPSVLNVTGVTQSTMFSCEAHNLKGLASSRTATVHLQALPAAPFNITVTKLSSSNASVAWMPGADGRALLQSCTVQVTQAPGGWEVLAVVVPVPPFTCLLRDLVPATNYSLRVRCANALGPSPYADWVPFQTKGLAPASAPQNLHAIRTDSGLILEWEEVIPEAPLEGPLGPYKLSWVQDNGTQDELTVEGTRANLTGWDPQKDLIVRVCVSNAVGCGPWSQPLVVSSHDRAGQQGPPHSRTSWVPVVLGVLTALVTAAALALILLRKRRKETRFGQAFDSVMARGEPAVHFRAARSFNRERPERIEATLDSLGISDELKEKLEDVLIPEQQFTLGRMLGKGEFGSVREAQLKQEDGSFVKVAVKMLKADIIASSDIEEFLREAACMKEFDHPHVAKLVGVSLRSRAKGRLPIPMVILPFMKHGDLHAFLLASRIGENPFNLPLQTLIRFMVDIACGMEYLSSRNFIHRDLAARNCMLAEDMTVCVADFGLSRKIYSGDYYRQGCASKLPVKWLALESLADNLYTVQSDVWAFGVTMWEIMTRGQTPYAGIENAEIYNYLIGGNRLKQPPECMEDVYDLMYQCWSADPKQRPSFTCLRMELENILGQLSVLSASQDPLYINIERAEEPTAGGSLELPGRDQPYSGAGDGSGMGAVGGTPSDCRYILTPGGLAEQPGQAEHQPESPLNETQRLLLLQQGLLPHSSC
# [18] = target: T2, Tyrosine-protein kinase receptor TYRO3 (Homo sapiens); settings: at 10 µM
# [19] = target: Rho-associated protein kinase 1 (Homo sapiens) (UniProt Q13464); settings: at 1 µM
# [20] = target: Rho-associated protein kinase 1 (Homo sapiens) (UniProt Q13464); settings: at 10 µM
SMILES,residual activity [1],residual activity [2] [%],residual activity [3] [%],residual activity [4] [%],residual activity [5] [%],residual activity [6] [%],residual activity [7] [%],residual activity [8] [%],residual activity [9] [%],residual activity [10] [%],residual activity [11] [%],residual activity [12] [%],residual activity [13] [%],residual activity [14] [%],residual activity [15] [%],residual activity [16] [%],residual activity [17] [%],residual activity [18] [%],residual activity [19] [%],residual activity [20] [%]
O=c1cc(N2CCOCC2)oc2c1ccc1ccccc12,99% (inactive),68,97,96,130,100,86,83,99,67,99,107,98,75,100,99,87,93,–,–
CC(C)(C)n1nc(Cc2cccc3ccccc23)c2c(N)ncnc21,94% (inactive),97,98,75,89,29,27,17,104,77,11,1,110,77,96,94,87,73,114,125
COc1ccc(Cl)cc1NC(=O)Nc1cc(C)nc2ccccc12,96% (inactive),93,–,55,–,85,99,93,96,79,93,87,–,–,96,92,–,–,–,–
O=C(O)/C=C/c1cc(Br)c(Br)c(Br)c1Br,60% (inactive),-9,68,76,–,–,100,83,–,–,103,103,56,43,108,97,98,106,–,98
Cc1cc(C)c(/C=C2\C(=O)Nc3ccccc32)[nH]1,102% (inactive),–,–,–,–,–,–,–,–,80,–,–,–,–,–,–,68,62,–,–
O=c1cc(N2CCNCC2)oc2c(-c3ccccc3)cccc12,100% (inactive),95,93,87,–,96,97,82,–,80,–,–,76,58,97,91,94,96,–,–
Fc1ccc(-c2nc3n(c2-c2ccncc2)CCS3)cc1,100% (inactive),95,92,92,–,–,65,24,–,–,98,83,–,–,–,–,–,–,123,–
O=C1NC(=O)c2c1c1c3ccccc3[nH]c1n1cncc21,55% (inactive),31,80,75,32,19,79,72,88,85,59,33,73,71,97,88,95,69,–,96
